# Tgondii IFNg: blocks Toxoplasma gondii growth in the presence of IFN-gamma; activity change, negative = inhibition, % (concentration not given with the values); AID 1259416; Toxoplasma gondii growth in IFN-gamma-treated host cells; hits give low values; actives 3.8% (n = 69,000); in the data active means activity change below about -70%, passing the limit was not always enough;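 further: host cells are HeLa cells infected with Toxoplasma gondii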
# Numbers without * were called inactive; i = inactive. The entries come from a sample that favours hits as a whole.
SMILES,Tgondii IFNg
CSc1nc(C)c(CC(=O)Nc2ccc3[nH]c4c(c3c2)CCCC4)c(=O)[nH]1,16
CCOCC1CN(c2ccc(C)nn2)Cc2ncn(C)c21 (stereo not given),-4
O=C(Nc1ccc(F)cc1F)c1c(O)c2cccnc2n(-c2ccccc2)c1=O,-44
COc1ccc(OC)c(CN(C(=O)c2ccc(C)cc2)C2(C(=O)NCc3ccccc3)CCN(C(C)=O)CC2)c1,-4
CC(C)c1cc(C(=O)N(C)CC2OCCc3ccccc32)n2ncnc2n1 (stereo not given),2
COCCNC(=O)[C@@]12COC[C@@H]1CN(c1cc(OC)ncn1)C2,21
CS(=O)(=O)N1CCC2OCCCC2(COc2ncccc2F)C1 (stereo not given),-31
COC(=O)C1=C(C)NC(C)=C(C(=O)OCC(C)C)C1c1ccccc1[N+](=O)[O-] (stereo not given),17
c1cc2nc(C3CCNCC3)nn2cc1NC1CCC1,26
N#Cc1nccnc1N1CCN(C(=O)Nc2ccc(OC(F)(F)F)cc2)CC1,-47
CCCN1CCN(C(=O)C2=C(C)C(=O)OC23CCN(S(=O)(=O)CC)CC3)CC1,41
CCCCN(C)C(=O)c1cnc(-c2noc3cc(NCC4CC4)ccc23)s1,-82*
CCOC(=O)c1c(C)oc2cc(Br)c(OC(C)C(=O)OCC)cc12 (stereo not given),-10
C[C@@H](Cn1nnc2ccccc21)NC(=O)c1ccc2c(c1)OCO2,65
C#Cc1cccc(Nc2ncnc3cc(OC)c(OCCCCCCC(=O)NO)cc23)c1,-80*
COc1ccc(CN2CCC(c3nc4ccc(N5CCCC5)cn4n3)CC2)cc1,3
CCN(CC)CCNC(=O)c1c(C)[nH]c(/C=C2\C(=O)Nc3ccc(F)cc32)c1C,-75*
Cc1ccc(CN2CCCC3(COCCN(c4cnccn4)C3)C2)s1 (stereo not given),-94*
O=C(c1ncoc1C1CC1)N1CCCC(c2n[nH]c(=O)n2-c2ccccc2)C1 (stereo not given),11
CCN(Cc1cccc(C(=O)Nc2cc(C)nn2C)c1)CC1CCCO1 (stereo not given),-47
CC(C)N1CCN(C)CC1c1nnc2ccc(C(=O)NCCc3ccccn3)cn12 (stereo not given),4
COc1ccc(-c2ccccc2OC(C)C(N)=O)c2ccc(C)nc12 (stereo not given),8
CCc1nc(-c2c(-c3ccccc3)ncn2CCSc2cn[nH]n2)c(C)[nH]1,2
CC(C)CCN1CCn2c(CO)nnc2C1,-26
Cc1ccccc1CNC(=O)Cn1ncc2c(N3CCC(C)CC3)ncnc21,7
SMILES,Tgondii IFNg
C=CCc1c(C)nc2ccc(C(=O)OCC)cc2c1Cl,-102*
CCC(C)NCCOCCOc1ccc(Cl)c2ccccc12 (stereo not given),-94*
Cc1ccc(-c2nc(C)c(CCNC(=O)C(=O)Nc3ccc4c(c3)OCCO4)s2)cc1,-38
Cc1ccc(-c2coc(-c3ccc(NC(=O)c4cccc(F)c4)cc3)n2)cc1,-10
CCc1nnc(NC(=O)CSc2nc3cccnc3n2Cc2ccccc2)s1,-83*
Cc1noc(C(C)N(C)C(=O)c2coc(COc3cccc(F)c3F)n2)n1 (stereo not given),6
CCc1[nH]n2c(=O)c(C)c(C)nc2c1-c1ccccc1,-7
COCCN1C(=O)CCc2cc(NS(=O)(=O)c3ccc(Cl)s3)ccc21,21
CCS(=O)(=O)N1Cc2nccn2CC(Cn2ncccc2=O)C1 (stereo not given),5
CCOc1ccccc1-c1nc(Cn2ccn3nc(-c4ccc(Cl)cc4)cc3c2=O)c(C)o1,134
CN(C(=O)C(C)(C)Oc1cc(C(F)(F)F)n(C)n1)c1ccccc1,4
Cc1ccc(-c2cnc(N)cn2)c2cccnc12,0
CCOC(=O)C1CCN(c2ncc(F)c(N3CCOCC3)n2)CC1,52
O=C(c1ccc(F)cc1)N1c2ccccc2Sc2ccc(C(F)(F)F)cc21,-76*
CC(C)CC(NS(=O)(=O)c1ccc2[nH]c(=O)ccc2c1)C(=O)N1CCCCC1 (stereo not given),61
CO[C@@H]1CC[C@@H]2[C@H]1OCCN2C(=O)N(C)C,51
CC(C)c1ccc(S(=O)(=O)N2CCC3(CC2)NCCN=C3NCc2cccc(F)c2)cc1,-10
Cc1cc(C)c(-c2cnc(-n3cnnc3)c(C)c2)c(C)c1,-78*
Cc1ccsc1S(=O)(=O)N1CC[C@@H](c2ccc3c(c2)OCO3)[C@H](O)C1,-11
Cc1cccc(-c2nnc(-c3nc(NCCN4CCCC4)c4ccccc4n3)o2)c1,-90*
CC(C)(C)OC(=O)Nc1cc(-c2cn[nH]c2C2CCCN(C(=O)OC(C)(C)C)C2)ccn1 (stereo not given),-102*
Cc1cc(=O)n(CC(=O)NCCN2C(=O)CSC2=O)c2ccccc12,10
Cc1ccc(N2CCN(C(=O)CCN3CCCCO3)CC2)c(C)c1,36
CCOc1ccccc1-c1nc(Cc2noc(-c3cccnc3)n2)c(C)o1,-79*
CCOc1ccc(C(=O)NCCc2csc(-c3cccc(C)c3)n2)cc1OCC,i
Cc1ccc2c(c1)c1nc3ccccc3nc1n2C,-63
CC(=O)c1ccc(CN2CCCCC2CN2CCOCC2)cc1 (stereo not given),-4

# From PubChem
